# Assay results reported in ChEMBL document CHEMBL3988442, “University of Dundee, Small-Polar-MMV Screening Library” (2021).
# Target: T1, Aspartate--tRNA(Asp/Asn) ligase (Mycobacterium tuberculosis (strain ATCC 25618 / H37Rv)) (UniProt P9WFW3); also: in the data most compounds retested in dose-response had high values
# T1 sequence (whole entry): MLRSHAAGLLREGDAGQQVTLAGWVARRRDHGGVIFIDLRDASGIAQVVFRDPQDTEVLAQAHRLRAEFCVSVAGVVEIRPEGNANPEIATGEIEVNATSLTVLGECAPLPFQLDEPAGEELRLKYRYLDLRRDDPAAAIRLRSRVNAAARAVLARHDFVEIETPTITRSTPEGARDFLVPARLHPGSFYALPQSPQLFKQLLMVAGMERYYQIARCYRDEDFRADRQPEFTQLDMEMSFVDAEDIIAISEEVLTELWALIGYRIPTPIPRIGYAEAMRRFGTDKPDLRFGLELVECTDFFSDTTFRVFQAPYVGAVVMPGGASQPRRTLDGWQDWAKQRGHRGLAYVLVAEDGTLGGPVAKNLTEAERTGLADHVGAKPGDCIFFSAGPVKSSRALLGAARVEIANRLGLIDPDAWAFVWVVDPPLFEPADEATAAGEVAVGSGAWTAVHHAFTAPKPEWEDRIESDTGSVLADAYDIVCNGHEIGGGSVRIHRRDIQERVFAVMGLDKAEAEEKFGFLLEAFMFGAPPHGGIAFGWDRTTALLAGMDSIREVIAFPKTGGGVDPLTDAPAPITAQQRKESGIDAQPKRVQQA
# Assay: Assay for Asp RNA synthetase-1 from Mycobacterium tuberculosis
# Format: functional
# Set-up: scale not given: direction of the effect not stated beside the values
# Details: 30 µM
row,Compound,Percent Effect [%]
1,Cc1nn(C)c(N(C)C)c1CNCc1cccnc1-n1cncn1,-4.35
2,CN1CC(=O)N(c2ccccc2)CC12CCN(CC1CC1)C2 (stereo not given),3.68
3,CCn1cc(CN2CCCN(C(=O)c3ccn(C)c(=O)c3)CC2)cn1,1.33
4,CCc1nc(C2CCCN2CCCS(=O)(=O)c2ccccc2)no1 (stereo not given),-4.39
5,CN(C)C(=O)CO[C@@H]1CC[C@H]2[C@H]1OCCN2C(=O)C1CCOCC1,-1.59
6,Cc1ccc(NC2CCN(C(=O)COc3cccnc3)CC2)nn1,-4.47
7,Cn1ccnc1CN1CCC2(CC1)CN(CC1CC1)C(=O)CO2,2.11
8,COCCN(C)C[C@@H]1CN(C(=O)c2cccc(C(F)(F)F)c2)C[C@@H]1CO,-4.52
9,Cc1cccc2c1OCCC2NCc1c(C)nn(C)c1N(C)C (stereo not given),0.256
10,Cn1cc(CNC2CCCN(Cc3noc(C4CC4)n3)C2)cn1 (stereo not given),-1.26
11,Cc1ccc([C@@H]2CN(C(=O)c3ccc[nH]3)C[C@H]2NC(=O)C2CC2)cc1,-1.93
12,Cc1nc(CNC(=O)Cn2nc(-c3ccc(F)cc3)oc2=O)cs1,-0.967
13,CS(=O)(=O)CC(=O)N1C[C@@H]2COC[C@]2(c2nnc(C3CC3)o2)C1,-1.72
14,Cc1csc(Nc2nccnc2C2CCCN2C(=O)C(C)C)n1 (stereo not given),7.04
15,CN(C)S(=O)(=O)N1CC[C@@H]2CN(Cc3cnn(C)c3)C[C@@H]2C1,6.22
16,CC(C)(C)c1cn2nc(N3CCOC(Cn4cncn4)C3)sc2n1 (stereo not given),-2.01
17,Clc1ccc2cccnc2c1CN1CCCC1Cn1cncn1 (stereo not given),-0.524
18,CCc1nc(C(=O)N2CCCC2)nn1-c1ccccc1Cl,-1.24
19,Cn1ccc(CN2CCC(Oc3ccccc3)CC2)cc1=O,-1.21
20,O=C(c1ccoc1)N1CCCn2cnc(COCC3CC3)c2C1,-5.91

row,Compound,Percent Effect [%]
1,O=C(NCCC(=O)N1CCCCCC1)c1c(O)cc(F)cc1F,-0.98
2,CN(C)[C@@H]1CN(Cc2ccoc2)C[C@@H]2CCCO[C@@H]21,-2.7
3,O=C(NCC1CCSCC1)N(CCCO)C1CCc2ccccc21 (stereo not given),6.01
4,CC(C)OCCOCc1cccc(NC(=O)NCc2ccccn2)c1,8.32
5,O=C1CCCCN1Cc1cccc(NC(=O)N2CCSCC2)c1,-4.71
6,COCCOc1ccccc1CNCc1c(C)nn(C)c1N(C)C,2.62
7,O=C(C1=CCCC1)N1CCO[C@H]2[C@@H](OCC3CC3)CC[C@@H]21,2.53
8,CC(NC(=O)NCc1cc[nH]n1)c1ccc2c(c1)CCC(=O)N2 (stereo not given),-1.15
9,CCN1C(=O)CCCC12CCCN(C(=O)c1cnccn1)C2 (stereo not given),0.865
10,CCC(C)NC(=O)Nc1ccc(CN2CCOC2=O)cc1 (stereo not given),-0.167
11,CC(C)(C)c1cn2nc(N3CCCC3Cn3cncn3)sc2n1 (stereo not given),-3.59
12,CC(Cc1ccco1)NC(=O)Nc1ccc(N2CCOCC2)nc1 (stereo not given),-3.59
13,CC(C)CN1C(=O)C2(CCN(Cc3nccs3)C2)c2ccccc21 (stereo not given),-0.662
14,Cc1ccc2oc(C(=O)N3CCCC(n4nc(C)cc4C)C3)cc2n1 (stereo not given),-3.54
15,CCc1nnc2n1CCN(C(=O)c1ccc3nc(C)c(C)nc3c1)C2,-2.42
16,CCn1ncc2c1CCCC2NCc1ccc(OC)c(C)c1 (stereo not given),-4.46
17,CCOc1ccccc1C(CC(=O)Nc1nc(C)cs1)NC(C)=O (stereo not given),-0.233
18,CC(C)c1cc(NC(=O)CN2CCc3cncnc3C2)on1,2.37
19,c1coc(CN2Cc3nccn3CC(Cn3cncn3)C2)c1 (stereo not given),-0.866
20,CC(=O)c1ccc(N2CCC(CO)(CCOc3ccccc3)CC2)nc1,0.327

# Target: Shiga toxin 2 (Escherichia coli O157:H7) (UniProt P09385+P09386)
# Assay: E. coli 0.157:H7 Shiga Toxin SOP - stx2 screening assay
# Format: functional
# Set-up: scale not given: direction of the effect not stated beside the values
# Details: 30 µM
row,Compound,Percent Effect [%]
1,Cc1nn(C)c(N(C)C)c1CNCc1cccnc1-n1cncn1,-5.81
2,CN1CC(=O)N(c2ccccc2)CC12CCN(CC1CC1)C2 (stereo not given),-5.63
3,CCn1cc(CN2CCCN(C(=O)c3ccn(C)c(=O)c3)CC2)cn1,-0.744
4,CCc1nc(C2CCCN2CCCS(=O)(=O)c2ccccc2)no1 (stereo not given),-9.14
5,CN(C)C(=O)CO[C@@H]1CC[C@H]2[C@H]1OCCN2C(=O)C1CCOCC1,-10.1
6,Cc1ccc(NC2CCN(C(=O)COc3cccnc3)CC2)nn1,-129
7,Cn1ccnc1CN1CCC2(CC1)CN(CC1CC1)C(=O)CO2,-17.7
8,COCCN(C)C[C@@H]1CN(C(=O)c2cccc(C(F)(F)F)c2)C[C@@H]1CO,8.62
9,Cc1cccc2c1OCCC2NCc1c(C)nn(C)c1N(C)C (stereo not given),28.5
10,Cn1cc(CNC2CCCN(Cc3noc(C4CC4)n3)C2)cn1 (stereo not given),24.8
11,Cc1ccc([C@@H]2CN(C(=O)c3ccc[nH]3)C[C@H]2NC(=O)C2CC2)cc1,3.8
12,Cc1nc(CNC(=O)Cn2nc(-c3ccc(F)cc3)oc2=O)cs1,17.9
13,CS(=O)(=O)CC(=O)N1C[C@@H]2COC[C@]2(c2nnc(C3CC3)o2)C1,-40.1
14,Cc1csc(Nc2nccnc2C2CCCN2C(=O)C(C)C)n1 (stereo not given),13.1
15,CN(C)S(=O)(=O)N1CC[C@@H]2CN(Cc3cnn(C)c3)C[C@@H]2C1,-8.71
16,CC(C)(C)c1cn2nc(N3CCOC(Cn4cncn4)C3)sc2n1 (stereo not given),-8.88
17,Clc1ccc2cccnc2c1CN1CCCC1Cn1cncn1 (stereo not given),0.609
18,CCc1nc(C(=O)N2CCCC2)nn1-c1ccccc1Cl,6.73
19,Cn1ccc(CN2CCC(Oc3ccccc3)CC2)cc1=O,-5.66
20,O=C(c1ccoc1)N1CCCn2cnc(COCC3CC3)c2C1,-6.53

row,Compound,Percent Effect [%]
1,O=C(NCCC(=O)N1CCCCCC1)c1c(O)cc(F)cc1F,-11.1
2,CN(C)[C@@H]1CN(Cc2ccoc2)C[C@@H]2CCCO[C@@H]21,2.87
3,O=C(NCC1CCSCC1)N(CCCO)C1CCc2ccccc21 (stereo not given),-37.4
4,CC(C)OCCOCc1cccc(NC(=O)NCc2ccccn2)c1,-20.3
5,O=C1CCCCN1Cc1cccc(NC(=O)N2CCSCC2)c1,-1.06
6,COCCOc1ccccc1CNCc1c(C)nn(C)c1N(C)C,23.1
7,O=C(C1=CCCC1)N1CCO[C@H]2[C@@H](OCC3CC3)CC[C@@H]21,-28.7
8,CC(NC(=O)NCc1cc[nH]n1)c1ccc2c(c1)CCC(=O)N2 (stereo not given),-11.9
9,CCN1C(=O)CCCC12CCCN(C(=O)c1cnccn1)C2 (stereo not given),-10.9
10,CCC(C)NC(=O)Nc1ccc(CN2CCOC2=O)cc1 (stereo not given),-47.4
11,CC(C)(C)c1cn2nc(N3CCCC3Cn3cncn3)sc2n1 (stereo not given),-12.7
12,CC(Cc1ccco1)NC(=O)Nc1ccc(N2CCOCC2)nc1 (stereo not given),15
13,CC(C)CN1C(=O)C2(CCN(Cc3nccs3)C2)c2ccccc21 (stereo not given),-65.4
14,Cc1ccc2oc(C(=O)N3CCCC(n4nc(C)cc4C)C3)cc2n1 (stereo not given),1.89
15,CCc1nnc2n1CCN(C(=O)c1ccc3nc(C)c(C)nc3c1)C2,7.1
16,CCn1ncc2c1CCCC2NCc1ccc(OC)c(C)c1 (stereo not given),-11.4
17,CCOc1ccccc1C(CC(=O)Nc1nc(C)cs1)NC(C)=O (stereo not given),30.8
18,CC(C)c1cc(NC(=O)CN2CCc3cncnc3C2)on1,5.67
19,c1coc(CN2Cc3nccn3CC(Cn3cncn3)C2)c1 (stereo not given),-9.64
20,CC(=O)c1ccc(N2CCC(CO)(CCOc3ccccc3)CC2)nc1,-31.2
